Our source for the activity change, negative = cytotoxicity values is PubChem BioAssay AID1053143 (Broad Institute, 2014).

About 120 (3.5%) of roughly 3,400 compounds were called active. No rule for the calls is given here. Only a sample is shown. Results with a measured potency or affinity are listed apart.

The assay is described as follows: viability loss in HepG2 hepatoma cells – cell-based, ATP luminescence, cherry-pick, activator set 2, cytotoxicity control, dose response (AID 1053143). The note with it: CellTiter-Glo ATP luminescence, 72 h; series mostly up to 26 µM.
Consider `O=C(NCCc1ccc(Cl)cc1)c1ccc2c(c1)OCO2`, for which the activity change, negative = cytotoxicity result was “inactive”.

As for `Cc1cccc(OCC(=O)Nc2nccs2)c1C`, the activity change, negative = cytotoxicity result was “inactive”.

`CC(C)(C)NC(=O)Nc1ccc(Br)cc1`: the activity change, negative = cytotoxicity result was “inactive”.

Take `O=C1c2ccncc2C(=O)N1CNc1ccc(Cl)cc1`: the activity change, negative = cytotoxicity entry is “inactive”.

Take `O=C(Cc1nc2ccccc2[nH]c1=O)c1ccc(Cl)cc1`: the activity change, negative = cytotoxicity result is “inactive”.

Regarding `O=C(O)c1ccc(/C=C(\c2nc3ccccc3[nH]2)c2nc3ccccc3s2)cc1`, the activity change, negative = cytotoxicity entry was “inactive”.

Regarding `CCc1cc(C(=O)COc2ccc(F)cc2)c(O)cc1O`, the activity change, negative = cytotoxicity result is “inactive”.

Turning to `CC1(C)Cc2c(c(N3CCOCC3)nc3sc(C(=O)Nc4ccccc4)c(N)c23)CO1`, the activity change, negative = cytotoxicity entry is “inactive”.

Take `CN(C)c1ccnc2sc(C(=O)c3ccccc3)c(N)c12`: the activity change, negative = cytotoxicity entry is “inactive”.

For the compound `CCCCN1CCc2c([nH]c3ccc(C)cc23)C1=O`, the activity change, negative = cytotoxicity result is “inactive”.

Take `O=C1CCC(c2ccccc2)c2ccccc21` (configuration not stated): the activity change, negative = cytotoxicity result is “inactive”.

Consider `Cn1ccc(NC(=O)c2ccc(Cl)cc2Cl)n1`, for which the activity change, negative = cytotoxicity result is “inactive”.

Consider `O=C(Nc1ccc2ccccc2c1)c1ccc(Cl)cc1Cl`, for which the activity change, negative = cytotoxicity entry was “inactive”.

Turning to `O=C(NCCO)c1ccc2c3n(nc2c1)-c1ccc(Cl)cc1CO3`, the activity change, negative = cytotoxicity entry was “inactive”.

As to `CN(C)CCN1C(=O)C(=O)/C(=C(/O)c2ccc3c(c2)OCCO3)C1c1ccccn1` (configuration not stated), the activity change, negative = cytotoxicity result is “inactive”.

In the case of `COc1cccc(/C=C/C(=O)NNC(=O)c2ccccc2)c1OC`, the activity change, negative = cytotoxicity result was “inactive”.

For `CSc1nc(Cl)cc(Nc2ccc(O)cc2)n1`, the activity change, negative = cytotoxicity result is “inactive”.

Regarding `Cc1cccc(C(=O)OCC(=O)c2c(C)[nH]c3ccccc23)c1O`, the activity change, negative = cytotoxicity entry is “inactive”.

On to `Cc1cccc(NC(=O)c2c(O)c3ccccc3[nH]c2=O)c1`, for which the activity change, negative = cytotoxicity result is “inactive”.

Regarding `Nn1c(SCc2c(F)cccc2F)nnc1-c1ccccn1`, the activity change, negative = cytotoxicity result was “inactive”.

Take `O=C(Nc1ccc(NC(=O)c2cccs2)cc1Cl)c1ccco1`: the activity change, negative = cytotoxicity result was “inactive”.

As for `CCC(=O)Nc1ccc(NC(=O)c2ccco2)c(OC)c1`, the activity change, negative = cytotoxicity entry was “inactive”.

Take `Cc1cccc(NC(=O)c2ccccn2)c1C`: the activity change, negative = cytotoxicity entry is “inactive”.

Take `CC1(O)C(c2ccccc2)=Nc2ccccc21` (configuration not stated): the activity change, negative = cytotoxicity result is “inactive”.

Regarding `O=C(c1cc(COc2c(F)cccc2F)on1)N1C[C@H]2CC[C@H]1C2`, the activity change, negative = cytotoxicity entry is “inactive”.

In the case of `CC(C)c1ccc(-n2nc3ccc(N)cc3n2)cc1`, the activity change, negative = cytotoxicity result was “inactive”.

`Cc1ccc(-n2nc3ccc(N)cc3n2)cc1C`: the activity change, negative = cytotoxicity result was “inactive”.

As for `CC(=O)c1ccc2c(c1)Cc1cc(C(C)=O)ccc1-2`, the activity change, negative = cytotoxicity result was “inactive”.

Consider `CC1CCc2sc(C(=O)NC3CCCCC3)cc2C1` (configuration not stated), for which the activity change, negative = cytotoxicity result was “inactive”.

Turning to `C(=N\Nc1nc2ccccc2[nH]1)/c1ccc2c(c1)OCCO2`, the activity change, negative = cytotoxicity entry was “inactive”.

`C(=C\c1ccccc1)/C=N/Nc1nc2ccccc2[nH]1`: the activity change, negative = cytotoxicity entry was “inactive”.

Take `Clc1nc2ccccc2cc1/C=N/Nc1nc2ccccc2[nH]1`: the activity change, negative = cytotoxicity entry is “inactive”.

Regarding `Cc1ccc(/C=N/Nc2nc3ccccc3[nH]2)s1`, the activity change, negative = cytotoxicity result is “inactive”.

Regarding `Fc1ccccc1-c1ccc(/C=N/Nc2nc3ccccc3[nH]2)o1`, the activity change, negative = cytotoxicity result was “inactive”.

As for `C(=N\Nc1nc2ccccc2[nH]1)/c1cccs1`, the activity change, negative = cytotoxicity result is “inactive”.

Regarding `C=CCn1cc(/C=N/Nc2nc3ccccc3[nH]2)c2ccccc21`, the activity change, negative = cytotoxicity entry is “inactive”.

Take `Cc1ccsc1/C=N/Nc1nc2ccccc2[nH]1`: the activity change, negative = cytotoxicity result is “inactive”.

On to `O=C(COC(=O)CC1CCCC1)Nc1cc2c(cc1Cl)C(=O)c1ccccc1C2=O`, for which the activity change, negative = cytotoxicity result is “inactive”.

For `O=C(O)CC1=C(Nc2ccccc2)C(=O)N(c2ccccc2)C1c1ccc(Br)cc1` (configuration not stated), the activity change, negative = cytotoxicity result is “inactive”.

As for `COC(=O)C(C)N1C(=O)S/C(=C/c2cc(C)n(-c3ccccn3)c2C)C1=O` (configuration not stated), the activity change, negative = cytotoxicity result is “inactive”.

Turning to `Cc1cccc(-n2ncc3c(NCCCO)ncnc32)c1`, the activity change, negative = cytotoxicity entry is “inactive”.

As for `O=C(CCNC(=O)c1ccc(Br)cc1)Nc1ccc(S(=O)(=O)N2CCOCC2)cc1`, the activity change, negative = cytotoxicity result was “inactive”.

With `C=CCc1c(C)nc2cc(-c3ccccc3)[nH]n2c1=O`, the activity change, negative = cytotoxicity entry was “inactive”.

In the case of `Cc1ccc2oc(C(=O)N(C)Cc3ccon3)c(C)c2c1`, the activity change, negative = cytotoxicity result was “inactive”.

Turning to `C(/C=C/c1ccccn1)=C\c1ccccc1`, the activity change, negative = cytotoxicity entry was “inactive”.

With `COc1ccc2cc3cc(C(=O)N4CCCC(C)C4)oc3nc2c1` (configuration not stated), the activity change, negative = cytotoxicity entry is “inactive”.

Take `Cn1c(NC(=O)c2ccccc2F)c(-c2cccs2)c(=O)c2ccccc21`: the activity change, negative = cytotoxicity entry is “inactive”.

In the case of `COc1ccc(N=NC2=C(O)CC(C)(C)CC2=O)cc1`, the activity change, negative = cytotoxicity result was “inactive”.

In the case of `CCC(=O)Nc1cc(C(=O)OCC(=O)c2ccccc2Cl)ccc1C`, the activity change, negative = cytotoxicity entry is “inactive”.

`CCC(=O)Nc1ccc2nn(-c3ccc(F)cc3)nc2c1`: the activity change, negative = cytotoxicity result is “inactive”.

In the case of `Cc1cc2nn(-c3ccccc3)nc2cc1NC(=O)c1cccs1`, the activity change, negative = cytotoxicity result was “inactive”.

Consider `CC(=O)Nc1cccc(-n2nnc(SCC(=O)c3ccccc3)n2)c1`, for which the activity change, negative = cytotoxicity entry was “inactive”.

In the case of `CCCC(=O)Nc1ccc2oc(-c3cccnc3)nc2c1`, the activity change, negative = cytotoxicity result is “inactive”.

In the case of `Cc1ccc(NC(=O)Nc2cccc(C)n2)cc1`, the activity change, negative = cytotoxicity was -7.97% [at 6 µM] (inactive).

For the compound `O=C(CC(=O)c1ccccc1)Nc1ccccc1`, the activity change, negative = cytotoxicity entry is “inactive”.

Take `CC(=O)Nc1cccc(NC(=O)CCCC(=O)O)c1`: the activity change, negative = cytotoxicity result is “inactive”.

Turning to `O=C(Nc1cc(F)c(Br)cc1F)c1ccc(Cl)cc1`, the activity change, negative = cytotoxicity entry is “inactive”.

On to `Cc1cnc(NC(=O)c2ccc3ncsc3c2)s1`, for which the activity change, negative = cytotoxicity entry is “inactive”.

Regarding `NC(=O)Cc1c[nH]c2cccc(O)c12`, the activity change, negative = cytotoxicity entry is “inactive”.

For `CCn1c(O)c(C#N)c(C)cc1=O`, the activity change, negative = cytotoxicity entry is “inactive”.

On to `c1csc(-c2nc(N3CCCCC3)no2)c1`, for which the activity change, negative = cytotoxicity entry was “inactive”.

Regarding `O=C(Nc1ccc(F)cc1F)c1csc(-c2cccs2)n1`, the activity change, negative = cytotoxicity entry is “inactive”.
